Results filed as inconclusive are left out. Active and inactive are the calls of the source. The call rests on the fitted dose curve; in most records, active means well fitted inhibition curve with a large enough effect; inconclusive means small, poorly fitted or top-dose-only effect; inactive means flat fitted curve, though single readings scatter.
tested on: KB-3-1; test: Cytotoxic Profiling of Annotated Libraries Using Quantitative High-Throughput Screening (AID 1296008); details: Five cell lines viability, CellTiter-Glo ATP luminescence, 48-72 h; max response: hits give low values; further: nearly all actives have a fitted effect of over 60% in size
Method in brief: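 Compounds were pin-transferred onto cells and incubated 48 or 72 hr at 37 degree Celsius, 95% humidity. CellTiter-Glo was added, plates sat 10 min at room temperature, then ATP-coupled luminescence was imaged as the viability read-out.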
On the % scale 0 is the no-effect control and ±100 the full control effect; potency means the concentration at half of the fitted maximal effect.

Row | Structure (SMILES) | max response | Potency | outcome
1 | COc1ccc(-c2cnc3c(-c4cccc5ncccc45)cnn3c2)cc1 | -5.9% (inactive) |  | 
2 | O=C(O)CSc1cc(NS(=O)(=O)c2ccc(Br)cc2)c2ccccc2c1O |  | 18.4 µM (active) | 
3 | NCC(CNc1nc(Nc2cccc(NC(=O)N3CCCC3)c2)ncc1I)C(=O)c1cccs1 (stereo not given) |  | 11.6 µM (active) | 
4 | Cc1nc2cc(C(=O)NCc3ccccn3)nn2c(C)c1Cc1cccc(Cl)c1 | -9.98% (inactive) |  | 
5 | CCN(CC)CCCCCCNc1cc(OC)cc2c(C)ccnc12 | -5.11% (inactive) |  | 
6 | CCC(C)C(=O)Oc1cc(C)ccc1C1(COC(=O)C(C)C)CO1 (stereo not given) | -3.14% (inactive) |  | 
7 | CCOc1cccc(NC(=O)c2ccc(N3CCCC3)c(C(F)(F)F)c2)c1 | -0.259% (inactive) |  | 
8 | Cc1ccc(OC[C@H](O)[C@H](C)NC(C)C)c2c1CCC2 | 5.3% (inactive) |  | 
9 | Cc1csc(N(C(=O)CSc2ccc(-c3ccccc3)nn2)C2CC2)n1 | -2.9% (inactive) |  | 
10 | O=C(NCCCNc1nc(Nc2cccc(CN3CCOCC3)c2)ncc1C1CC1)C1CCC1 |  | 20.6 µM (active) | 
11 | C=C1C(=O)OC2C=C(C)CC/C=C(\CO)CC(O)C12 (stereo not given) | 5.92% (inactive) |  | 
12 | CC(C)(O)c1ccc2c(c1)ncn2-c1cccc(-c2ccccc2C#N)c1 | -0.453% (inactive) |  | 
13 | O=C(O)C1=CO[C@@H](O[C@@H]2O[C@H](CO)[C@@H](O)[C@H](O)[C@H]2O)[C@@H]2C(CO)=CC[C@H]12 | 6.01% (inactive) |  | 
14 | CN1CCC(c2cn(C)c3ccc(OS(=O)(=O)c4c(F)cccc4F)cc23)CC1 | -7.12% (inactive) |  | 
15 | C=C1C(=O)OC2/C=C(\C)CC/C=C(\C=O)C(OC)C(OC(=O)C(C)CC)C12 (stereo not given) | -2.57% (inactive) |  | 
16 | CCOc1ccc(CCNC(=O)c2cc3sc(Cl)cc3n2C)cc1OCC | -5.99% (inactive) |  | 
17 | C=C(C(=O)OC)[C@@H]1CC=C2C=CC(=O)[C@H](C)[C@@]2(C)C1 | -5.91% (inactive) |  | 
18 | CC(C)(C)c1ccc2c(c1)CC[C@H]2NC(=O)Nc1cccc2[nH]ncc12 | -1.56% (inactive) |  | 
19 | O=C(OC1CN2CCC1CC2)N1CCc2ccccc2C1c1ccccc1 (stereo not given) | -9.02% (inactive) |  | 
20 | CCn1c(=O)n([C@H]2CCCN(c3nccc(-c4cc5ccccc5o4)n3)C2)c2ccccc21 | -9.5% (inactive) |  | 

Row | Structure (SMILES) | max response | Potency | outcome
21 | CC(C)S(=O)(=O)c1ccc2nccc(Nc3ccc4scnc4c3)c2c1 |  |  | inactive
22 | O=c1cc(OCc2ccc(F)cc2)ccn1-c1ccc(OCCN2CCCC2)cc1 | -29.6% (inactive) |  | 
23 | CC(=O)c1ccc2c(c1)[C@H](NC(=O)c1ccc(F)c(Cl)c1)[C@H](O)C(C)(C)O2 | 2.28% (inactive) |  | 
24 | CN(C)c1cccc(Oc2cnc(Nc3cccc(O)c3)nc2)c1 |  |  | inactive
25 | O=C(O)c1ccc(S(=O)(=O)N(Cc2ccc(OC(F)(F)F)cc2)c2ncc(C(F)(F)F)cc2Cl)cc1 | 0.52% (inactive) |  | 
26 | CN1CCN(C2=Nc3ccccc3Nc3ccc(Cl)cc32)CC1 | -4.21% (inactive) |  | 
27 | COc1cc(C(=O)NC(=S)Nc2cccc(NC(=O)c3ccccc3)c2)cc(OC)c1OC | 6.94% (inactive) |  | 
28 | COC1C(OC(=O)/C=C/C=C/C=C/C=C/C(=O)O)CCC2(CO2)C1C1(C)OC1CC=C(C)C (stereo not given) |  |  | inactive
29 | O=C(NCC1(c2nc(-c3ccccc3)cs2)CCOCC1)c1cccc(-c2noc(C(F)(F)F)n2)c1 | -10.2% (inactive) |  | 
30 | COc1ccc(CCN(C)CCCOc2nsc(-c3ccccc3)n2)cc1OC | -3.88% (inactive) |  | 
31 | CN[C@H]1CC[C@@H](c2ccc(Cl)c(Cl)c2)c2ccccc21 | -11.2% (inactive) |  | 
32 | O=[N+]([O-])c1ccc(Oc2ccc3c(c2)CCC(c2ccccc2)O3)nc1 (stereo not given) | -24.2% (inactive) |  | 
33 | Cc1c(NC(=O)c2cc3c(s2)CCCC3)cccc1-c1cn(C)c(=O)c(Nc2ccc(C3C(=O)N(C)CCN3C)cc2)n1 (stereo not given) |  |  | inactive
34 | O=C(Nc1ccccc1C(=O)Nc1ccc(CCO)cc1)c1ccc([N+](=O)[O-])cc1 |  |  | inactive
35 | CC(C)Nc1nc(Nc2ccccc2)nc(-c2ccccc2)n1 | -2.52% (inactive) |  | 
36 | CCOc1nc(NC(=O)Cc2cc(OC)ccc2OC)cc(N)c1C#N | 7.15% (inactive) |  | 
37 | COc1ccccc1OCCN1CC(COc2cccc3[nH]c4ccccc4c23)OCC1=O (stereo not given) | -7.07% (inactive) |  | 
38 | COc1ccc(C(=O)O[C@H]2C=COC=C3C=C4C(=O)N(C)C(=S)C(=O)N4[C@@H]32)cc1Oc1cc(C=O)ccc1O |  |  | inactive
39 | CCNC1(C(N)=O)CCN(c2ncnc3c2nc(-c2ccccc2Cl)n3-c2ccc(Cl)cc2)CC1 | 6.15% (inactive) |  | 
40 | CC1(C)CCCC2(C)C1C(OC(=O)/C=C/C=C/C=O)C=C1COC(=O)C12O (stereo not given) |  |  | inactive

Reference: PubChem BioAssay (NCATS)
